Most compounds without a hit are left out; they make up all but 5.7% or so of the library.
KB-3-1 cytotox = kills parental KB-3-1 adenocarcinoma cells. Potency, µM (doses to about 46.1 µM), most hits filed as cytotoxic. actives 1.4% (n = 400,000). KB-3-1 viability, CellTiter-Glo ATP luminescence, 72 h; note: nearly all actives have a fitted effect of over 60% in size
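Using CellTiter-Glo luminescence, growth of non-resistant KB-3-1 adenocarcinoma cells is assessed 72 h after pin-tool compound addition at 37 °C. Normalized responses across the concentration series yield fitted curves.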
HT1080 IDH1KD tx = kills HT-1080 cells with IDH1 knockdown; HT-1080 IDH1 knockdown viability, ATP luminescence, 48 h; Potency, µM (highest dose often 46.1 µM), for inactives: at the highest dose activity, negative = toxicity, actives largely listed as cytotoxic; actives 2% (n = 360,000); AID 686971;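 note: 0% = DMSO wells and -100% = cell-free medium wells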
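CellTiter-Glo luminescence after 48 h compound exposure at 37 degrees C of IDH1-knockdown HT-1080 cells in 5% FBS RPMI. %Activity scaled between DMSO wells and cell-free media wells, with curves fitted and assigned curve classes.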
KB-V1 cytotox = KB-V1 MDR subline cytotoxicity; KB-V1 MDR cells viability, CellTiter-Glo, 72 h; Potency, µM (highest dose often 46.1 µM), hits mostly cytotoxic; actives 3.4% (n = 400,000); AID 1347076; note: nearly all actives have a fitted effect of over 60% in size
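KB-V1, DMEM (no phenol red) + 10% FBS; cpd pin-transferred, titration series; 72 h, 37 degrees C; CellTiter-Glo, luminescence. Data normalized, curve-fit.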
HT1080NT lethal = kills 2HG-producing HT-1080-NT fibrosarcoma cells. actives 1.6% (n = 360,000). HT-1080-NT fibrosarcoma viability, CellTiter-Glo ATP luminescence, 48 h. Potency, µM (doses to about 46.1 µM), for inactives: at the highest dose activity, negative = less viability, hits mostly cytotoxic;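 note: NT is the 2HG producing partner of a matched IDH1 knockdown line; 0% = DMSO-treated cells and -100% = media-only wells without cells; nearly all actives have a fitted effect of over 55% in size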
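Fibrosarcoma NT cells, 750 per well in 5% FBS RPMI, were exposed to compound for 48 hours. Viability: CellTiter-Glo luminescence.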
* = called active by the depositor; ! = not active in a repeat. Calls come from the whole dose curve; as a rule, active = well fitted curve in the direction sought with a large enough effect; inconclusive = small, poorly fitted or top-dose-only effect, or another doubt; inactive = no such curve, though single readings can be large; an effect the other way counts as inactive or inconclusive. Unless noted, % is set by controls: 0 for no effect and ±100 for the full control effect; potency is the fitted concentration of half-maximal effect.

Results for CNc1ccc(Br)cc(C(=O)/C=C/c2cc(OC)ccc2OC)c1=O ?
KB-3-1 cytotox: inconclusive; HT1080 IDH1KD tx: inconclusive; KB-V1 cytotox: 18µM*; HT1080NT lethal: inconclusive

Results for CCCCN(CCCC)CCCNC(=O)c1cc(-c2ccc(Cl)s2)nc2ccccc12 ?
KB-3-1 cytotox: inactive; KB-V1 cytotox: inactive

What do the screens show for `Cc1ccc(NC(=O)C(Cc2c[nH]c3ccccc23)NC(=O)OCC(C)C)cc1` (stereo unspecified)?
KB-3-1 cytotox: inactive; KB-V1 cytotox: inactive

Results for COc1ccc(C(=O)N2CCn3c2nc2ccccc23)cc1 ?
KB-3-1 cytotox: inactive; HT1080 IDH1KD tx: 4%; KB-V1 cytotox: inactive; HT1080NT lethal: 12%

What do the screens show for `O=C(Nc1cccc(Cl)c1)c1cc(S(=O)(=O)N2CCCc3ccccc32)ccc1F`?
KB-3-1 cytotox: inactive; KB-V1 cytotox: inconclusive

What do the screens show for `COc1ccc(NC(=O)C2CCCN2C(=O)NC2CCCCC2)cc1OC` (stereo unspecified)?
KB-3-1 cytotox: inactive; HT1080 IDH1KD tx: -8%; KB-V1 cytotox: inactive; HT1080NT lethal: -1%

How did Cn1c(SCc2nc3ccccc3[nH]2)nnc1-c1cccs1 do in these assays?
KB-3-1 cytotox: inactive; HT1080 IDH1KD tx: 16%; KB-V1 cytotox: 21µM*; HT1080NT lethal: 8%

Results for CC1(C(=O)NCc2cccc(C(F)(F)F)c2)CCN1C1Cc2ccccc2C1 (stereo unspecified) ?
KB-3-1 cytotox: inactive; HT1080 IDH1KD tx: inconclusive; KB-V1 cytotox: inactive; HT1080NT lethal: inconclusive

How did O=S(=O)(c1cnc(Cl)c(Cl)c1)N1CCc2ccccc21 do in these assays?
KB-3-1 cytotox: inactive; HT1080 IDH1KD tx: -18%; KB-V1 cytotox: inactive; HT1080NT lethal: inconclusive

What do the screens show for `Cc1c(NC(=O)Nc2cccc(C(F)(F)F)c2)sc2nc3n(c(=O)c12)CCC(C)CC3` (stereo unspecified)?
KB-3-1 cytotox: inactive; KB-V1 cytotox: inactive

Results for Cc1c(C(=O)NCc2ccccn2)oc2c(Cl)cccc12 ?
KB-3-1 cytotox: inactive; HT1080 IDH1KD tx: 0%; KB-V1 cytotox: 8.2µM*; HT1080NT lethal: 6%

What do the screens show for `CCOc1c(OC(C)=O)ccc(/C=C/c2ccc3cccc(OC(C)=O)c3n2)c1[N+](=O)[O-]`?
KB-3-1 cytotox: inconclusive; HT1080 IDH1KD tx: inconclusive; KB-V1 cytotox: 12µM*; HT1080NT lethal: inconclusive

What do the screens show for `CC(=O)C1=C(C)N(c2ccccc2)C(=O)C1(NS(=O)(=O)c1ccc(N)cc1)C(F)(F)F` (stereo unspecified)?
KB-3-1 cytotox: inactive; HT1080 IDH1KD tx: 1%; KB-V1 cytotox: inactive; HT1080NT lethal: -2%

What do the screens show for `CC(=O)c1c(C(C)=O)c(C)n(-c2nc(-c3ccc(Br)cc3)c(C)s2)c1C`?
KB-3-1 cytotox: inconclusive; HT1080 IDH1KD tx: -15%; KB-V1 cytotox: inconclusive; HT1080NT lethal: -6%

What do the screens show for `Cc1cc(-c2nnc3sc(C4CCCCC4)nn23)n[nH]1`?
KB-3-1 cytotox: inactive; HT1080 IDH1KD tx: 21%; KB-V1 cytotox: inactive; HT1080NT lethal: 19%

Results for COc1cc2c(cc1OC)/C(=C/c1ccc(N(C)C)cc1)C=C2 ?
KB-3-1 cytotox: inactive; KB-V1 cytotox: inconclusive

How did CCOC(=S)SCC(=O)Nc1ncc(C)s1 do in these assays?
KB-3-1 cytotox: inactive; HT1080 IDH1KD tx: 18µM*; KB-V1 cytotox: inactive; HT1080NT lethal: inconclusive

What do the screens show for `Cc1[nH]n(-c2ccc(Cl)cc2)c(=O)c1C(=O)c1ccccc1`?
KB-3-1 cytotox: 13µM*; HT1080 IDH1KD tx: inconclusive; KB-V1 cytotox: 13µM*; HT1080NT lethal: -28%

Results for COc1ccc(C(=O)Nc2ccc3ccccc3c2)c(OC)c1 ?
KB-3-1 cytotox: inconclusive; HT1080 IDH1KD tx: -11%; KB-V1 cytotox: 18µM*; HT1080NT lethal: -6%

Results for COc1ccc(N2CCN(C(=O)COc3ccccc3C#N)CC2)cc1 ?
KB-3-1 cytotox: inactive; KB-V1 cytotox: inactive

How did COc1ccc(N2CCN(CCCn3c(=S)[nH]c4ncccc4c3=O)CC2)cc1 do in these assays?
KB-3-1 cytotox: 6.5µM*; HT1080 IDH1KD tx: -11%; KB-V1 cytotox: inactive; HT1080NT lethal: -2%

Results for Cc1cc(C)c(C#N)c(SCc2nnc(-c3ccccc3)o2)n1 ?
KB-3-1 cytotox: inactive; HT1080 IDH1KD tx: 5%; KB-V1 cytotox: 3.7µM*; HT1080NT lethal: -5%

What do the screens show for `CCn1cc2nc(SCC(=O)Nc3ccccc3F)n(Cc3ccc(C)cc3)c(=O)c2n1`?
KB-3-1 cytotox: inactive; KB-V1 cytotox: inconclusive

Results for Cc1ccc(N(CN2CCCC2=O)C(=O)c2ccc(C)c(C)c2)cc1 ?
KB-3-1 cytotox: inactive; HT1080 IDH1KD tx: 0%; KB-V1 cytotox: 8.2µM*; HT1080NT lethal: 6%

What do the screens show for `Cc1cc(C)n2nc(SCc3ccccc3)nc2n1`?
KB-3-1 cytotox: inactive; HT1080 IDH1KD tx: 2%; KB-V1 cytotox: inactive; HT1080NT lethal: 5%

How did Cc1ccc(CNC(=O)c2cc(C)nn2-c2ccccc2)cc1 do in these assays?
KB-3-1 cytotox: inconclusive; HT1080 IDH1KD tx: 2%; KB-V1 cytotox: inactive; HT1080NT lethal: 2%

Results for O=C1C2C3C=CC(C3)C2C(=O)N1CCCCCCN1C(=O)C2C3C=CC(C3)C2C1=O (stereo unspecified) ?
KB-3-1 cytotox: inconclusive; HT1080 IDH1KD tx: -2%; KB-V1 cytotox: 18µM*; HT1080NT lethal: 8%

Results for COC(=O)c1ccc2nc(-c3ccc(OC)c(OC)c3)c(CC3CCCCC3)n2c1 ?
KB-3-1 cytotox: inconclusive; HT1080 IDH1KD tx: -9%; KB-V1 cytotox: inactive; HT1080NT lethal: -15%

Results for CCc1ccccc1NC(=O)c1ccc2c(c1)N(Cc1cc(C)ccc1C)C(=O)c1ccccc1S2(=O)=O ?
KB-3-1 cytotox: inactive; KB-V1 cytotox: inactive

What do the screens show for `CC(C)CC(NC(=O)C1CCCCC1)C(=O)N1CCN(c2ccccn2)CC1` (stereo unspecified)?
KB-3-1 cytotox: inactive; HT1080 IDH1KD tx: -3%; KB-V1 cytotox: 2.6µM*; HT1080NT lethal: -2%

What do the screens show for `CCc1cc2c(NCC(=O)O)ncnc2s1`?
KB-3-1 cytotox: inactive; HT1080 IDH1KD tx: 8%; KB-V1 cytotox: inactive; HT1080NT lethal: 3%

What do the screens show for `COC(=O)[C@@]12C[C@@H](CC(=O)NCC34CC5CC(CC(C5)C3)C4)C(=O)N(CCc3ccc(OC)c(OC)c3)C1=CCC(C)(C)C2`?
KB-3-1 cytotox: inconclusive; HT1080 IDH1KD tx: inconclusive; KB-V1 cytotox: 23µM*; HT1080NT lethal: inconclusive

What do the screens show for `Cc1cc(Nc2nc(Cl)c(Cl)cc2Cl)n(-c2ccccc2)n1`?
KB-3-1 cytotox: 12µM*; HT1080 IDH1KD tx: inconclusive; KB-V1 cytotox: inconclusive; HT1080NT lethal: inconclusive

What do the screens show for `Cc1cccc(NC(=O)C2CCCN(S(=O)(=O)c3c(C)[nH]c(=O)[nH]c3=O)C2)c1C` (stereo unspecified)?
KB-3-1 cytotox: inactive; KB-V1 cytotox: inactive

What do the screens show for `CCOc1ccc(Cl)cc1C1CC(=O)Nc2cc(OC)c(OC)c(OC)c21` (stereo unspecified)?
KB-3-1 cytotox: inactive; KB-V1 cytotox: inactive

How did CC(O)CNCc1ccc(-c2ccccc2)cc1 (stereo unspecified) do in these assays?
KB-3-1 cytotox: inactive; HT1080 IDH1KD tx: -23%; KB-V1 cytotox: inactive; HT1080NT lethal: -29%

Bioassay records from PubChem BioAssay.
